This note sets out measurements from PubChem BioAssay (NCATS).

Test [1] in a line: Confirmatory screen NINDS Rhodamine qHTS for Zika virus inhibitors (AID 1347161).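 Note: purified Zika NS2B-NS3 protease with linked NS2B cofactor domain and Rhodamine110 peptide substrate; plate controls were no-inhibitor control for no effect and no-enzyme control for full effect; nearly all actives have a fitted effect of over 60% in size.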 A digest of the protocol:
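Percent inhibition, normalized to uninhibited and enzyme-free controls, is fitted to a 4-parameter Hill equation. Fluorescence change comes from a 15-min cleavage of 1.5 microM bis-peptide Rhodamine110 substrate by 25 nM linked NS2B-NS3 at room temperature.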

The nature of test [2]: Tertiary RLuc qRT-PCR qHTS assay for Zika virus inhibitors (AID 1347169). Note: top concentration of the series differs between compounds; % is set by controls: 0 for no effect and ±100 for the full control effect; nearly all actives have a fitted effect of over 55% in size. A digest of the protocol: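 Vero cells (1,000 per well) plated overnight at 37 degrees C, treated with compound in DMSO, then infected with recombinant ZIKV-RLuc (Cambodian) at MOI 1-2 for 48-72 hrs. Live-cell Renilla luciferase substrate added; luminescence read after 1-1.5 hrs.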
Test [3] in a line: Primary qHTS for small molecule stabilizers of the endoplasmic reticulum resident proteome: Secreted ER Calcium Modulated Protein (SERCaMP) assay (AID 1508630). Note: % is set by controls: 0 for no effect and ±100 for the full control effect. A digest of the protocol:
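GLuc-SERCaMP-expressing SH-SY5Y cells, pretreated 16 h with compound, are challenged with thapsigargin to empty ER calcium stores; after 4 h, coelenterazine is added directly to the medium and luminescence is imaged.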

Test [4] in a line: qHTS for Inhibitors of Plasmodium falciparum (DD2) proliferation (AID 504314).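 For activity, negative = inhibition: parasite DNA measured by SYBR Green fluorescence after red cell lysis; plate controls were DMSO vehicle for no effect and artemisinin wells for full effect.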 Note: potency is the fitted concentration of half-maximal effect. The procedure, abridged:
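Fluorescence read-out (ex 485/em 535 nm) of SYBR Green-stained parasite DNA quantifies intraerythrocytic growth. Cultures at 0.3% parasitemia and 2.5% hematocrit were treated for 72 h; data normalized to DMSO and 0.29 uM artemisinin wells.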

Test [5] is described as follows: qHTS for Inhibitors of Plasmodium falciparum (GB4) proliferation (AID 504315).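 For activity change, negative = inhibition: 0% = DMSO vehicle and -100% = 0.29 µM artemisinin control.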 Note: nearly all actives have a fitted effect of over 50% in size. Note: potency is the fitted concentration of half-maximal effect. A digest of the protocol: (§1)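 Erythrocytes infected with P. falciparum line (0.3% parasitemia, 2.5% hematocrit final) incubated with compounds 72 h at 37 °C, 5% CO2; SYBR Green lysis buffer added, fluorescence read next day. Normalized to 0.29 uM artemisinin and DMSO.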
Test [6] can be described thus: qHTS for Inhibitors of Plasmodium falciparum (7G8) proliferation (AID 504316).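 For activity change, negative = inhibition: 0% = DMSO vehicle and -100% = 0.29 µM artemisinin full kill.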 Note: nearly all actives have a fitted effect of over 65% in size. Note: potency is the fitted concentration of half-maximal effect. The procedure, abridged: as §1
Test [7] can be described thus: qHTS for Inhibitors of Plasmodium falciparum (HB3) proliferation (AID 504318).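 For activity change, negative = inhibition: 0% = DMSO vehicle and -100% = artemisinin control.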 Note: nearly all actives have a fitted effect of over 60% in size. Note: potency is the fitted concentration of half-maximal effect. The procedure, abridged: as §1
Test [8] in a line: qHTS for Inhibitors of Plasmodium falciparum (CP250) proliferation (AID 504320).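 Note: plate controls were DMSO vehicle for no effect and 0.29 µM artemisinin control for full effect.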 A digest of the protocol:
as §1

Test [9] deals with Glucocorticoid receptor (Homo sapiens) (UniProt P04150). As to the kind of experiment: GR-GFP Redistribution (AID 450;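 active = compounds whose dose series gives a full or clear partial fitted curve of increased nuclear translocation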; note: potency is the fitted concentration of half-maximal effect). As to conditions: U2OS GR-GFP nuclear translocation, laser cytometry, 2 h.
Test [10] is described as follows: qHTS Assay for Lipid Storage Modulators (AID 1519; calls by dose curve; for activity change, negative = inhibition: % is set by controls: 0 for no effect and ±100 for the full control effect). As to conditions: Drosophila S3 cells, BODIPY lipid droplet/cell ratio, laser cytometry, cells loaded with oleic acid. The procedure, abridged:
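Cells seeded at 5,000 per well were treated with compounds over a concentration series and loaded with oleic acid (400 uM, as added). Lipid droplet fluorescence (488 nm excitation, 500-530 nm channel) was read by laser-scanning cytometry and normalized to 20 uM Triacsin C.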

The target of test [11] is Ubiquitin carboxyl-terminal hydrolase 1 (Homo sapiens) (UniProt O94782). Nature of the test: Inhibitors of USP1/UAF1: Pilot qHTS (AID 504865).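 Note: rhodamine fluorescence freed from ubiquitin-rhodamine substrate followed over time; top concentration of the series differs between compounds; % is set by controls: 0 for no effect and ±100 for the full control effect; nearly all actives have a fitted effect of over 35% in size.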 A digest of the protocol: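 USP1/UAF1 complex (1nM) preincubated with compound 15 min at room temperature, then Ub-Rho substrate (150nM final) added. Fluorescence read kinetically at 480/540 nm, 6 reads every 60 seconds. Buffer: 50mM HEPES pH 7.8, 0.5mM EDTA, 0.1 mg/ml BSA, 1mM TCEP, 0.01% Tween-20.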

The target of test [12] is DNA dC->dU-editing enzyme APOBEC-3G (Homo sapiens) (UniProt Q9HC16). Nature of the test: qHTS for inhibitors of Vif-A3G interactions: Validation (AID 588379). Note: 0% is about no effect. The procedure, abridged:
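HeLa cells stably expressing Vif and A3G-eYFP, 700 cells/well, incubated overnight at 37 deg C, then exposed to compound overnight at 37 deg C. Inhibition of Vif-mediated degradation read as increased yellow fluorescence (Ex 488/Em 500-530) by laser-scanning cytometry.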

Test [13] has as its target Cytochrome P450 3A4 (Homo sapiens) (UniProt P08684). As to the kind of experiment: qHTS Assay for Activators of Cytochrome P450 3A4 (AID 885). Note: nearly all actives have a fitted effect of over 65% in size. The procedure, abridged: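 Quantitative HTS format: compounds preincubated with 20nM human CYP3A4 and Luciferin-PPXE substrate at KM, reaction started by NADPH regeneration, stopped after 60 min, luciferase luminescence read 20 min later.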

Several values for one entry are separate records, joined by “and”; a condition that tells them apart may be missing. Equal values may be shown once. Records with an inconclusive call do not appear. Some structures have more than one record in an assay (separate samples or runs), and their calls can disagree. Activity calls are given as the source filed them. Unless noted, calls come from the whole dose curve; as a rule, active = well fitted curve in the direction sought with a large enough effect; inconclusive = small, poorly fitted or top-dose-only effect, or another doubt; inactive = no such curve, though single readings can be large; an effect the other way counts as inactive or inconclusive.

Sequence of Cytochrome P450 3A4 (Homo sapiens) (P08684 whole entry, looked up): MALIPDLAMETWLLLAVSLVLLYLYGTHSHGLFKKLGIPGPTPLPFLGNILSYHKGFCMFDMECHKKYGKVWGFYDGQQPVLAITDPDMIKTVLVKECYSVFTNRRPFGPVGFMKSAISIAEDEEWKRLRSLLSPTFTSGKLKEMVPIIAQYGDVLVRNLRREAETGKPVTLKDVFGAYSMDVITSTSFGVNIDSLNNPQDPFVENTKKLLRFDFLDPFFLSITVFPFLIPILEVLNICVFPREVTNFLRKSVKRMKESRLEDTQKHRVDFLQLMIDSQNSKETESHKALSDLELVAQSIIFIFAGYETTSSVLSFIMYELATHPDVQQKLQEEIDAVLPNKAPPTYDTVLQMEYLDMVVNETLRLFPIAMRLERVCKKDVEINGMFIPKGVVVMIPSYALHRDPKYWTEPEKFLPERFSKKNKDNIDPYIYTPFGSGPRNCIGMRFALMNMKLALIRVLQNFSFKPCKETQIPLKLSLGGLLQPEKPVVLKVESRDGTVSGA
Sequence of Glucocorticoid receptor (Homo sapiens) (P04150 whole entry, looked up): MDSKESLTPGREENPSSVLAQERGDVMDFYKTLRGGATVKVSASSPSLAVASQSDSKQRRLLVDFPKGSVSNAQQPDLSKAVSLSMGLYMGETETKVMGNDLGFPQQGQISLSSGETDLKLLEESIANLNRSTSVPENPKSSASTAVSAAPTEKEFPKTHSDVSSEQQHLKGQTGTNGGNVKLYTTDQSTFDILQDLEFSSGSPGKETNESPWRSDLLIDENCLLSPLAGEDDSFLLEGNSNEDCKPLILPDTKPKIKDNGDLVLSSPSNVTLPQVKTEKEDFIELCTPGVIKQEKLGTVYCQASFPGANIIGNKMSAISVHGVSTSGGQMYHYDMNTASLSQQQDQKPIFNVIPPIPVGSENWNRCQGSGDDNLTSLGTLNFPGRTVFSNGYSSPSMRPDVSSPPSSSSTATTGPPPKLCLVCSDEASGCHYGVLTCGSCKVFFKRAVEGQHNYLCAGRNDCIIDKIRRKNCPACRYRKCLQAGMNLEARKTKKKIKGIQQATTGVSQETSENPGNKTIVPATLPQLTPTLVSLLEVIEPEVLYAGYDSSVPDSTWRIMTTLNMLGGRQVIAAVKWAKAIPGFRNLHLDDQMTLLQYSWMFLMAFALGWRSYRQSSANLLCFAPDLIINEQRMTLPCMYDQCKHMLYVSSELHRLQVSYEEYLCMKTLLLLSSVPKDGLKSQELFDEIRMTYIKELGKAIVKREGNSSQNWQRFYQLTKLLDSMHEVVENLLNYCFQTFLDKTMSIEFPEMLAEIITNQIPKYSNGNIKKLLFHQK
Sequence of Ubiquitin carboxyl-terminal hydrolase 1 (Homo sapiens) (O94782 whole entry, looked up): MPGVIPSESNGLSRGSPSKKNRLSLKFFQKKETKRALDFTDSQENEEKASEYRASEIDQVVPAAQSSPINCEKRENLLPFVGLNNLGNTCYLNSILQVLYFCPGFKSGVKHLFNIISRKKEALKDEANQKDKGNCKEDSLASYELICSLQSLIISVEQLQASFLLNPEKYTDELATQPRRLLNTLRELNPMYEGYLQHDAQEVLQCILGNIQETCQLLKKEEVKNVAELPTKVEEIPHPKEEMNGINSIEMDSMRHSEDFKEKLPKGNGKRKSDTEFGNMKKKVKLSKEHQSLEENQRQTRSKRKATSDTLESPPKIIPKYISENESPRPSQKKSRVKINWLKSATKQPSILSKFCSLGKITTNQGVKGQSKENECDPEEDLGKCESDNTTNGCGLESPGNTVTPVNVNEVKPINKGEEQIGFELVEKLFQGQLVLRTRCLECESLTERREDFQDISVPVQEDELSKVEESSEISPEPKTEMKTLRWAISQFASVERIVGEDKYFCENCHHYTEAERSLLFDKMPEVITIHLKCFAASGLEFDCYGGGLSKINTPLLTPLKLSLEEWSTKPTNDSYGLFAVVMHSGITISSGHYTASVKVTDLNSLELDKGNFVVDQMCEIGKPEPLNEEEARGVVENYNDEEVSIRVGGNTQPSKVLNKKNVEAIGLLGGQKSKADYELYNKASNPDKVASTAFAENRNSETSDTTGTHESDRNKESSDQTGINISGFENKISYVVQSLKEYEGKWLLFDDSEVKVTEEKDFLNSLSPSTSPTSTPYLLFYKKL
Sequence of DNA dC->dU-editing enzyme APOBEC-3G (Homo sapiens) (Q9HC16 whole entry, looked up): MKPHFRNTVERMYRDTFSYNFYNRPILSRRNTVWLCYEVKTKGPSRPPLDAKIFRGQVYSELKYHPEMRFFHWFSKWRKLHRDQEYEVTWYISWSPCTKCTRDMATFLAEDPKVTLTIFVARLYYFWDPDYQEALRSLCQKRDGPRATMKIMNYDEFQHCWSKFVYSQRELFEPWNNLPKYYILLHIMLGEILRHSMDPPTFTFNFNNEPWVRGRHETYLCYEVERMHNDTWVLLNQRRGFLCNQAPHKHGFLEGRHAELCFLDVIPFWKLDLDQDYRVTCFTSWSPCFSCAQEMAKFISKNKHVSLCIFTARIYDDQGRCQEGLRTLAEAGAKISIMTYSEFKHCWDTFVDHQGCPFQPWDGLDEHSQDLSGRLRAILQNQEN

For the molecule `Cc1cccc(C(=O)Nc2ccc(C(=O)OCc3cc(=O)n4c5c(sc4n3)CCCC5)cc2)c1`, the Potency entry in test [1] and in test [2] was “inactive” throughout.

With `CC1CCC(C(C)C)C(P(=O)(c2ccccc2)c2ccccc2)C1` (configuration not stated), the Potency entry in test [3] is “inactive”.

As for `C=CC[C@@H]1C=C[C@H](ON=C[C@@H](C)[C@H](OCc2ccccc2)C(C)C)[C@H](CO)O1`, the Potency result in test [4], in test [5], in [6], in [7] and in test [8] was “inactive” in each case.

`Cc1ccc(C(=O)OC[C@H]2O[C@H](Cl)C[C@H]2OC(=O)c2ccc(C)cc2)cc1`: the Potency in test [4] is 1.69 µM (active).

With `O=C1CCC=C1C(O)c1ccccc1` (configuration not stated), the Potency result in test [4], in test [5], in test [6], in test [7] and in [8] was “inactive” throughout.

As to `COC(=O)[C@H]1[C@@H](c2cccc(C(F)(F)F)c2)NC(=O)N(Cc2ccccc2)[C@@H]1C`, the Potency result in test [4], in test [5], in [6], in test [7] and in [8] was “inactive” each time.

With `COc1ccc(-c2nc(-c3ccccc3)c(NC(C)(C)C)o2)cc1`, the Potency is 1.69 µM (active) and inactive in test [4]; 1.69 µM (active) and inactive in test [5]; 1.51 µM (active) and inactive in test [6]; 2.13 µM (active) and inactive in test [7]. The Potency result in test [8] is “inactive”.

In the case of `CCCCc1cc2c(cn1)C(=O)C(C)(OC(C)=O)C(=O)C2` (configuration not stated), the Potency was 1.69 µM (active) in test [4]; 1.69 µM (active) in test [5]; 2.13 µM (active) and 1.69 µM (active) in test [6]. In [4], the activity, negative = inhibition is -3.91% [at 1.12 µM] (inactive). Moreover, the Potency entry in test [7] and in test [8] was “inactive” throughout.

With `CCCC[C@H]1CN2[C@H](c3ccc(Br)cc3)[C@H](C)CC[C@H]2C(=O)O1`, the Potency result in [4], in [5], in test [6], in [7] and in test [8] was “inactive” throughout.

`CCN(CC)CCCN=C1NC(c2cccc(C(F)(F)F)c2)C(C(=O)OC)=C(C)N1CC` (configuration not stated): the Potency result in [4], in test [5], in [6], in test [7] and in [8] was “inactive” in each case.

With `COC(=O)C1=C(C)N(CC#C[Si](C)(C)C)C(=O)N(C(C)=O)C1c1ccccc1` (configuration not stated), the Potency result in [4], in test [5], in [6], in [7] and in test [8] was “inactive” throughout.

Take `COC(=O)C1=C(C)N(CC2CC2)C(=O)NC1c1ccccc1` (configuration not stated): the Potency result in test [4], in test [5], in test [6], in [7] and in [8] was “inactive” each time.

In the case of `Cc1cc(C(=O)O)ccc1[C@H](N)C(=O)O`, the Potency in [9] is > 46000 nM (inactive). The activity change, negative = inhibition in [10] (at 57.5 µM (top of the series)) is 1.88% (inactive). The figures for the max response in test [10] (measured here: cell count channel max response) and in [10] (measured here: lipid channel max response) were 7.87% and 9.03%, respectively. Besides, the Potency result in test [11] and in test [12] was “inactive” each time.

Turning to `COc1ccc2c(c1)O[C@H](c1ccc3c(c1)OCO3)[C@@H](OC(=O)Nc1cc(OC)c(OC)c(OC)c1)C2=O`, the Potency entry in test [4], in [5], in test [6] and in [7] was “inactive” throughout.

Regarding `COC(=O)N1C2CC3(C)C=C(C)OC1(C)C3c1ccccc12` (configuration not stated), the Potency entry in test [4], in test [5], in [6], in test [7] and in test [8] was “inactive” each time.

For `COC(=O)CCCC1=CC2=CC(=O)C(C)(OC(=O)c3cccs3)C(=O)C2=CN1CCN1CCOCC1` (configuration not stated), the Potency result in [4], in [5], in test [6], in [7] and in [8] was “inactive” throughout.

As to `C=CCOC(=O)C(C(C)=O)[C@@H](NC(=O)OC)c1cccc(C)c1` (some centres not stated), the Potency entry in test [4], in test [5], in [6], in test [7] and in [8] was “inactive” in each case.

As to `COC(=O)CC=C[C@@H](C)[C@@H](C=NOCC[C@@H]1C=C[C@H](OC(C)=O)[C@@H](COC(C)=O)O1)NS(=O)(=O)c1ccc(C)cc1`, the Potency result in test [4], in test [5], in test [6], in test [7] and in test [8] was “inactive” in each case.

As to `COc1cc(C=O)c([N+](=O)[O-])cc1OC`, the Potency result in test [13] and in test [3] was “inactive” each time.
